Measurements reported in the supplement of paper PMC10849652.
Targets with a hit are over-represented here; the source holds about 7,900 in all. About 0.6% of all pairs of compound and target were hits. A number with no mark means an inactive call.

Key:
Test in all cases: log2 fold change, soluble protein after heating vs DMSO (PISA); higher = thermal stabilisation; K562 cells, 10 uM, 30 min; active = over 0.2 and 3.5 SD of the protein, either way, in both replicates (recomputed)
[1] = compound: COC1=CC=C(C=C1)CN2C=CC3=C2C=C(C=C3)C(=O)NO
How it was run: (§1)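 Thermal stability values are relative to control samples and come from duplicates. They are expressed as log2 fold changes. For measurement, K562 cells (2×10^6 cells/mL) received 10 μM compound for 30 min, and aliquots were heated for 3 min over 48°C-58°C, pooled, and extracted at 4°C in PBS with 0.5% NP-40. Soluble protein, the supernatant after 21,000xg for 90 min, was quantified by TMTpro 16plex LC-MS/MS with equalised channel sums.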

filanesib = compound: CON(C)C(=O)N1N=C(c2cc(F)ccc2F)S[C@@]1(CCCN)c1ccccc1 [filanesib]
How it was run: as §1

zotarolimus = compound: CO[C@H]1C[C@@H]2CC[C@@H](C)[C@@](O)(O2)C(=O)C(=O)N2CCCC[C@H]2C(=O)O[C@H]([C@H](C)C[C@@H]2CC[C@H](n3cnnn3)[C@H](OC)C2)CC(=O)[C@H](C)/C=C(\C)[C@@H](O)[C@@H](OC)C(=O)[C@H](C)C[C@H](C)/C=C/C=C/C=C/1C [zotarolimus]
How it was run: as §1

idasanutlin = compound: COc1cc(C(=O)O)ccc1NC(=O)[C@@H]1N[C@@H](CC(C)(C)C)[C@](C#N)(c2ccc(Cl)cc2F)[C@H]1c1cccc(Cl)c1F [idasanutlin]
How it was run: as §1

alisertib = compound: COc1cc(Nc2ncc3c(n2)-c2ccc(Cl)cc2C(c2c(F)cccc2OC)=NC3)ccc1C(=O)O [alisertib]
How it was run: as §1

[2] = compound: COc1cc2nc(-c3cc(F)ccc3O)nc(N[C@@H]3CNC[C@H]3C(C)(C)O)c2cc1OC
How it was run: as §1

gefitinib = compound: COc1cc2ncnc(Nc3ccc(F)c(Cl)c3)c2cc1OCCCN1CCOCC1 [gefitinib]
How it was run: as §1

[3] = compound: COc1cccc2cc(-c3nc([C@H]4CC[C@H](C(=O)O)CC4)n4ncnc(N)c34)[nH]c12
How it was run: as §1

lapatinib = compound: CS(=O)(=O)CCNCc1ccc(-c2ccc3ncnc(Nc4ccc(OCc5cccc(F)c5)c(Cl)c4)c3c2)o1 [lapatinib]
How it was run: as §1

[4] = compound: CS(=O)(=O)c1ccc(-c2cnc(N)c(C(=O)Nc3ccccc3)n2)cc1
How it was run: as §1

crizotinib = compound: C[C@@H](Oc1cc(-c2cnn(C3CCNCC3)c2)cnc1N)c1c(Cl)ccc(F)c1Cl [crizotinib]
How it was run: as §1

[5] = compound: C[C@@H]1COCCN1C2=NC(=NC(=C2)C3(CC3)S(=O)(=O)C)C4=C5C=CNC5=CC=C4
How it was run: as §1

[6] = compound: C[C@H](C1=CC=C(C=C1)C(=O)NC2=C3C=CNC3=NC=C2)N
How it was run: as §1

tozasertib = compound: Cc1cc(Nc2cc(N3CCN(C)CC3)nc(Sc3ccc(NC(=O)C4CC4)cc3)n2)n[nH]1 [tozasertib]
How it was run: as §1

doramapimod = compound: Cc1ccc(-n2nc(C(C)(C)C)cc2NC(=O)Nc2ccc(OCCN3CCOCC3)c3ccccc23)cc1 [doramapimod]
How it was run: as §1

ispinesib = compound: Cc1ccc(C(=O)N(CCCN)[C@@H](c2nc3cc(Cl)ccc3c(=O)n2Cc2ccccc2)C(C)C)cc1 [ispinesib]
How it was run: as §1

pictilisib = compound: CS(=O)(=O)N1CCN(Cc2cc3nc(-c4cccc5[nH]ncc45)nc(N4CCOCC4)c3s2)CC1 [pictilisib]
How it was run: as §1

duvelisib = compound: C[C@H](Nc1ncnc2nc[nH]c12)c1cc2cccc(Cl)c2c(=O)n1-c1ccccc1 [duvelisib]
How it was run: as §1

gandotinib = compound: Cc1cc(Nc2cc(CN3CCOCC3)c3nc(C)c(Cc4ccc(Cl)cc4F)n3n2)n[nH]1 [gandotinib]
How it was run: as §1

[7] = compound: Cc1cc(SCc2sc(-c3ccc(C(F)(F)F)cc3)nc2C)ccc1OCC(=O)O
How it was run: as §1

UniProt Q9Y5K5, sequence (Q9Y5K5 whole entry, looked up): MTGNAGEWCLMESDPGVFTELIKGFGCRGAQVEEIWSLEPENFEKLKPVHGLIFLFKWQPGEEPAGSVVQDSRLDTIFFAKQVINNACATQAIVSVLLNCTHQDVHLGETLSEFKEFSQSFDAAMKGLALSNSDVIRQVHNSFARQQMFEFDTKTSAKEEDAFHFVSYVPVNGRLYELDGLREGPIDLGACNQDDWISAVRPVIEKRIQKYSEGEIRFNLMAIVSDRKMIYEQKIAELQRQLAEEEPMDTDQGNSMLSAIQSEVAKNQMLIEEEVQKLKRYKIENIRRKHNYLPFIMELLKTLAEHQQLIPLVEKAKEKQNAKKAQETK
UniProt P61960, sequence (P61960 whole entry, looked up): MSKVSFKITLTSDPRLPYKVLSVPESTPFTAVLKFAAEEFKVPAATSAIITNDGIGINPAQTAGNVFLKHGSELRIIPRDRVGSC
UniProt Q9C037, sequence (Q9C037 whole entry, looked up): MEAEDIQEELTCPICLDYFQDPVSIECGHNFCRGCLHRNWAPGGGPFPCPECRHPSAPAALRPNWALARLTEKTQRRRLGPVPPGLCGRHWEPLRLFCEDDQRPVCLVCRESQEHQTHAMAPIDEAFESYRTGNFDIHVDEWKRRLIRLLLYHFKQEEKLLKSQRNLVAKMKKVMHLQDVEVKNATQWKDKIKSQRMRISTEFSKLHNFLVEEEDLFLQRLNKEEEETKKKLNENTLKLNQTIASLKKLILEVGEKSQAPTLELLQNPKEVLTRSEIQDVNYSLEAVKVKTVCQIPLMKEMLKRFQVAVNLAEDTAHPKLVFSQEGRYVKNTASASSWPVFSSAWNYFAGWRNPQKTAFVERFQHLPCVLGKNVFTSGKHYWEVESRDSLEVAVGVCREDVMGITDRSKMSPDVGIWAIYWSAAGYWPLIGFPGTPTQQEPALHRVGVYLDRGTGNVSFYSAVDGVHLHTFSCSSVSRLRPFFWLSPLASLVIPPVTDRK
UniProt Q96DX7, sequence (Q96DX7 whole entry, looked up): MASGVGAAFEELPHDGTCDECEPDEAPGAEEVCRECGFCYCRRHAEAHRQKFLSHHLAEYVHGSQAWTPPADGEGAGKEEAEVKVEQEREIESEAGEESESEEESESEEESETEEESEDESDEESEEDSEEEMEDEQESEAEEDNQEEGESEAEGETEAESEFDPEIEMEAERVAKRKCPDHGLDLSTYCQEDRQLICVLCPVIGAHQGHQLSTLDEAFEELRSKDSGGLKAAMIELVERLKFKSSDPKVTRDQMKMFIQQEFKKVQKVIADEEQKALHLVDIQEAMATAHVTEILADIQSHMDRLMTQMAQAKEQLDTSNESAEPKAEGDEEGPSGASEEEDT
UniProt Q9NX01, sequence (Q9NX01 whole entry, looked up): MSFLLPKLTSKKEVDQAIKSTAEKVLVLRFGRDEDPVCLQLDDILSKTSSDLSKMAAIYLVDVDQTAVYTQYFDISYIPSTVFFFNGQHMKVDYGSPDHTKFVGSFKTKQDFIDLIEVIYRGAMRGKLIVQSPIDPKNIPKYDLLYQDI
UniProt Q9H269, sequence (Q9H269 whole entry, looked up): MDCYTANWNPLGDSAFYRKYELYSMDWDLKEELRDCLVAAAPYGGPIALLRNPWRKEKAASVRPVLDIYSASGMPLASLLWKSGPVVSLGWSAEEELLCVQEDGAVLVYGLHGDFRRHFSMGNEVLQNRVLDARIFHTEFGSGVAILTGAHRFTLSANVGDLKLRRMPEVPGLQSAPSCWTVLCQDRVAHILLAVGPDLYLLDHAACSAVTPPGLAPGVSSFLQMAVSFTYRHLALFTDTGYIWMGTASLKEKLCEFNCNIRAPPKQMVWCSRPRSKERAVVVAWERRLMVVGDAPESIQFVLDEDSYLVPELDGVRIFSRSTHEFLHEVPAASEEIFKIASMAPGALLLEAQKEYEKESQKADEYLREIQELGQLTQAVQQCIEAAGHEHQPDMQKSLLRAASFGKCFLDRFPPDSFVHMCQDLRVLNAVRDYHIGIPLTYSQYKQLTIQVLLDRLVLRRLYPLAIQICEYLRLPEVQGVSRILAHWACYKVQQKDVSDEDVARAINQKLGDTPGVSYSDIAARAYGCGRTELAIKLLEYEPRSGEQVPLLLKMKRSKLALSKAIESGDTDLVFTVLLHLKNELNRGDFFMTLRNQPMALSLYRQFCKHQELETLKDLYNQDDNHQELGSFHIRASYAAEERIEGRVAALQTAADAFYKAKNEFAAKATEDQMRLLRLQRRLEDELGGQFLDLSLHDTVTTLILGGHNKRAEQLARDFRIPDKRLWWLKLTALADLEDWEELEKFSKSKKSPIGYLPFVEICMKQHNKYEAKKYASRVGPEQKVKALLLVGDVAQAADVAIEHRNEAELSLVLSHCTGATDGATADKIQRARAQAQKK
UniProt Q8NEZ2, sequence (Q8NEZ2 whole entry, looked up): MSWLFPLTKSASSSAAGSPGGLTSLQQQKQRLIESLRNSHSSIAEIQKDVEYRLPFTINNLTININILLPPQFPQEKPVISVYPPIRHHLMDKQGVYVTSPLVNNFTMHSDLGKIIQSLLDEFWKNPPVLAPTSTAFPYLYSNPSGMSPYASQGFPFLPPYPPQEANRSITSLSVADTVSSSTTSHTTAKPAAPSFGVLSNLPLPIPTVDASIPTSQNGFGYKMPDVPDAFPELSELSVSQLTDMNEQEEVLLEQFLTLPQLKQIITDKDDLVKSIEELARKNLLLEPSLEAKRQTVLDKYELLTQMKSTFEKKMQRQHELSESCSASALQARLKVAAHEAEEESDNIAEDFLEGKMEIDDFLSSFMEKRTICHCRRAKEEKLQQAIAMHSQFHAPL

Work on UCHL5 isoform 3 (UniProt Q9Y5K5) yielded a log2 fold change [1] of 0.229, a log2 fold change (filanesib) of -0.13 and a log2 fold change (zotarolimus) of 0.227. The log2 fold change (idasanutlin) was 0.057, the log2 fold change (alisertib) was 0.072 and the log2 fold change [2] was 0.036. The log2 fold change (gefitinib) was -0.04, the log2 fold change [3] was 0.16 and the log2 fold change (lapatinib) was -0.07. For the same target, the log2 fold change [4] was 0.039, the log2 fold change (crizotinib) was -0.458 and the log2 fold change [5] was 0.058. It also gave a log2 fold change [6] of -0.05, a log2 fold change (tozasertib) of 0.219 and a log2 fold change (doramapimod) of -0.067. It also gave a log2 fold change (ispinesib) of 0.02.

VPS37A (UniProt Q8NEZ2) gave a log2 fold change [1] of -0.046, a log2 fold change (filanesib) of -0.011 and a log2 fold change (zotarolimus) of 0.107. For the same target, the log2 fold change (idasanutlin) was 0.002, the log2 fold change (alisertib) was -0.054 and the log2 fold change [2] was 0.001. The log2 fold change (gefitinib) was 0.05, the log2 fold change [3] was 0.024 and the log2 fold change (lapatinib) was -0.035. For the same target, the log2 fold change (pictilisib) was 0.058, the log2 fold change [4] was 0.035 and the log2 fold change (crizotinib) was -0.146. It also gave a log2 fold change [5] of 0.092, a log2 fold change [6] of -0.084 and a log2 fold change (duvelisib) of 0.044. It also gave a log2 fold change (gandotinib) of -0.292, a log2 fold change (tozasertib) of 0.057 and a log2 fold change [7] of 0.206. The log2 fold change (doramapimod) was -0.017 and the log2 fold change (ispinesib) was 0.

With UBA52 (UniProt P62987) the log2 fold change [1] was 0, the log2 fold change (filanesib) was 0.519 and the log2 fold change (zotarolimus) was -0.171. The log2 fold change (idasanutlin) was 0.308, the log2 fold change (alisertib) was -0.131 and the log2 fold change [2] was -0.203. The log2 fold change [3] was -0.275, the log2 fold change (lapatinib) was 0.141 and the log2 fold change (pictilisib) was -0.177. For the same target, the log2 fold change [4] was -0.065, the log2 fold change (crizotinib) was -0.02 and the log2 fold change [5] was -0.909 (active). The log2 fold change [6] was 0.364, the log2 fold change (gandotinib) was 0.44 and the log2 fold change (tozasertib) was 0.053. It also gave a log2 fold change (doramapimod) of 0.118 and a log2 fold change (ispinesib) of -0.165.

VPS16 (UniProt Q9H269) showed a log2 fold change [1] of 0.018, a log2 fold change (filanesib) of -0.093 and a log2 fold change (zotarolimus) of 0.033. The log2 fold change (idasanutlin) was -0.065, the log2 fold change (alisertib) was -0.056 and the log2 fold change [2] was -0.009. The log2 fold change (gefitinib) was -0.1, the log2 fold change [3] was -0.017 and the log2 fold change (lapatinib) was -0.006. For the same target, the log2 fold change (pictilisib) was -0.044, the log2 fold change [4] was 0.035 and the log2 fold change (crizotinib) was -0.105. The log2 fold change [5] was -0.09, the log2 fold change [6] was 0.08 and the log2 fold change (duvelisib) was 0.023. It also gave a log2 fold change (gandotinib) of -0.163, a log2 fold change (tozasertib) of 0.033 and a log2 fold change [7] of 0.092. The log2 fold change (doramapimod) was 0.085 and the log2 fold change (ispinesib) was -0.239.

Target TRIM4 (UniProt Q9C037) has a log2 fold change [1] of -0.066, a log2 fold change (filanesib) of 0.003 and a log2 fold change (zotarolimus) of 0.056. It also gave a log2 fold change (idasanutlin) of -0.208, a log2 fold change (alisertib) of -0.088 and a log2 fold change [2] of 0.129. The log2 fold change (gefitinib) was -0.155, the log2 fold change [3] was -0.137 and the log2 fold change (lapatinib) was -0.011. For the same target, the log2 fold change (pictilisib) was 0.202, the log2 fold change [4] was 0.114 and the log2 fold change (crizotinib) was 0.045. For the same target, the log2 fold change [5] was 0.037, the log2 fold change [6] was 0.061 and the log2 fold change (gandotinib) was -0.023. The log2 fold change (tozasertib) was 0.023, the log2 fold change (doramapimod) was 0.092 and the log2 fold change (ispinesib) was -0.033.

TRIM44 (UniProt Q96DX7) gave a log2 fold change [1] of -0.074, a log2 fold change (filanesib) of 0.022 and a log2 fold change (zotarolimus) of 0.005. The log2 fold change (idasanutlin) was -0.025, the log2 fold change (alisertib) was 0.008 and the log2 fold change [2] was -0.047. The log2 fold change (gefitinib) was -0.027, the log2 fold change [3] was -0.033 and the log2 fold change (lapatinib) was 0.025. For the same target, the log2 fold change (pictilisib) was 0.039, the log2 fold change [4] was 0.013 and the log2 fold change (crizotinib) was 0.083. It also gave a log2 fold change [6] of -0.059, a log2 fold change (duvelisib) of 0.063 and a log2 fold change (gandotinib) of 0.045. It also gave a log2 fold change (tozasertib) of 0.022, a log2 fold change [7] of 0.024 and a log2 fold change (doramapimod) of -0.004. The log2 fold change (ispinesib) was 0.03.

TXNL4B (UniProt Q9NX01) showed a log2 fold change [1] of 0.011, a log2 fold change (filanesib) of -0.034 and a log2 fold change (zotarolimus) of -0.008. It also gave a log2 fold change (idasanutlin) of -0.147, a log2 fold change (alisertib) of 0.097 and a log2 fold change [2] of 0.106. The log2 fold change (gefitinib) was 0.042, the log2 fold change [3] was -0.064 and the log2 fold change (lapatinib) was -0.003. For the same target, the log2 fold change (pictilisib) was -0.003, the log2 fold change [4] was 0.22 and the log2 fold change (crizotinib) was 0.309. It also gave a log2 fold change [6] of 0.008, a log2 fold change (duvelisib) of 0.083 and a log2 fold change (gandotinib) of -0.024. It also gave a log2 fold change (tozasertib) of 0.07, a log2 fold change [7] of 0.054 and a log2 fold change (doramapimod) of 0.037. For the same target, the log2 fold change (ispinesib) was -0.017.

With UFM1 (UniProt P61960) the log2 fold change [1] was 0.048, the log2 fold change (filanesib) was -0.08 and the log2 fold change (zotarolimus) was -0.139. It also gave a log2 fold change (idasanutlin) of 0.28, a log2 fold change (alisertib) of -0.001 and a log2 fold change [2] of 0.01. For the same target, the log2 fold change (gefitinib) was 0.069, the log2 fold change [3] was 0.055 and the log2 fold change (lapatinib) was -0.002. For the same target, the log2 fold change [4] was 0.021, the log2 fold change (crizotinib) was 0.004 and the log2 fold change [5] was 0.178. It also gave a log2 fold change [6] of -0.062, a log2 fold change (duvelisib) of 0.146 and a log2 fold change (tozasertib) of -0.056. It also gave a log2 fold change [7] of -0.043, a log2 fold change (doramapimod) of -0.037 and a log2 fold change (ispinesib) of 0.158.

With TUBA4A (UniProt C9JJQ8) the log2 fold change [1] was 0.083, the log2 fold change (filanesib) was 0.016 and the log2 fold change (zotarolimus) was -0.041. The log2 fold change [2] was 0.052, the log2 fold change (lapatinib) was 0.018 and the log2 fold change [4] was 0.009. It also gave a log2 fold change (crizotinib) of -0.019, a log2 fold change [6] of -0.159 and a log2 fold change (duvelisib) of 0.19. It also gave a log2 fold change (tozasertib) of 0.001, a log2 fold change [7] of 0.108 and a log2 fold change (doramapimod) of -0.046.
